# Most compounds without a hit are left out; they make up all but 4.7% or so of the library.
# rCAG RNA binder: r(CAG) repeat RNA binding; TO-PRO-1 dye displacement fluorescence; inhibition, % at 3 µM; 370,000 compounds, 1.3% hits;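 active means inhibition above the plate cutoff, the mean of all test compounds on that plate plus 3 SD, cut at about 35% in these data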;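 further: 0% = DMSO alone and 100% = 100 µM mitoxantrone as full dye displacement; higher means more dye released from RNA so lower well fluorescence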
# proKLK7 act: proKLK7 (human) activation, primary screen; purified proKLK7, EDANS-DABCYL substrate fluorescence; 100% is mature enzyme control, 0% vehicle; activation, % at 7 µM; 370,000 compounds, 0.9% hits; AID 652039;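 active means activation above the mean of all tested compounds plus 3 SD, computed per campaign excluding outliers beyond control limits, cut at about 13% in these data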
# Target sequence (P49862 whole entry, looked up): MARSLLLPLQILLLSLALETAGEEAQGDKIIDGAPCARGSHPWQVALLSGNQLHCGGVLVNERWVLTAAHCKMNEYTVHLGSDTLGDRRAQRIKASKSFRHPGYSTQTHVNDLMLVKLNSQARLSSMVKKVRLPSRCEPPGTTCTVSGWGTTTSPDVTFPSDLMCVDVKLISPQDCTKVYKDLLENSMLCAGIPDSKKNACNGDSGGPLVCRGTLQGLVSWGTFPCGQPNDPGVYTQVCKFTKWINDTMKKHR
# ADAM10 inh: inhibitors of human ADAM10. 370,000 compounds, 0.62% hits. O14672. recombinant ADAM10, EDANS/DABCYL FRET peptide cleavage, 3 h. AID 720582. inhibition, % at 7 µM;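 active means inhibition above a per-campaign cutoff equal to the mean of compounds falling between control-based bounds plus 3 SD, cut at about 20% in these data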;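 further: 0% = DMSO wells while the 100% control is not disclosed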
# MPTP block: permeability transition pore inhibition; inhibition, % at 10 µM; 360,000 compounds, 1.4% hits; AID 602449; isolated mouse mitochondria, Ca2+ swelling absorbance, 30 min;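 active means inhibition of 50% or more, scaled per plate between neutral and stimulator controls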;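 further: 0% = DMSO wells given calcium and 100% = 1 mM EGTA wells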
# ADAM17 inh: ADAM17 inhibition, QFRET primary screen. 370,000 compounds, 0.83% hits. recombinant ADAM17, EDANS/DABCYL FRET peptide cleavage. inhibition, % at 6.95 µM. P78536. AID 720648;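 active means inhibition above the mean of compounds lying between control limits plus 3 SD, set per campaign, cut at about 8.5% in these data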;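 further: 0% = DMSO-only wells as the low control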
# Pemphigus Ab inh: inhibitors of pemphigus antibody binding to human desmoglein-3 | P32926 | DSG3-coupled beads, scFv-anti-DSG3-GFP binding, flow cytometry; hits give low values | binding (percent of control), % at 10 µM | 310,000 compounds, 0.48% hits | AID 588358;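 active means binding more than 3 SD below its plate's average and above zero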;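 further: hits lower antibody fragment binding to DSG3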
# An asterisk follows results filed as active; i = inactive; . = no result shown.
SMILES,rCAG RNA binder,proKLK7 act,ADAM10 inh,MPTP block,ADAM17 inh,Pemphigus Ab inh
CCc1nn(CC(=O)NCCC(C)C)c(=O)c2cc3c(OC)cccc3n12,-4,0,-61,1,-19,96
CCOC(=O)CC[C@@]1(C(=O)OCC)C[C@@H](CC(=O)N2CCCC2)C(=O)N2CCCC=C21,1,0,-2,.,4,.
CC1CN(C(=O)COC(=O)[C@@H](NC(=O)c2ccccc2Cl)C(C)C)CC(C)O1 (stereo partly drawn),-1,0,-12,-2,1,.
Cc1[nH]c2ccccc2c1/C=N/NC(=O)c1cccc(Br)c1,.,.,.,0,.,188
CN1CCC(CNC(=O)Nc2csc3ccccc23)CC1,2,0,-9,1,-3,97
O=[N+]([O-])c1ccc(S(=O)(=O)CC2CSc3nc4ccccc4n32)cc1 (stereo not drawn),4,0,6,4,1,-10*
Cc1ccccc1NS(=O)(=O)c1ccc(NC(=O)CSCc2ccc(Br)cc2)cc1,9,0,32*,20,15*,93
COc1ccc(/C=C/C(=O)c2cc(F)ccc2OC(=O)c2ccccc2)cc1OC,11,-5,11,0,11*,112
CCCCSc1nnc(-c2ccc(NC(=O)CCc3ccccc3)cc2)n1C,-4,0,-16,5,-2,-28*
Cc1ccccc1-n1sc2cc(F)ccc2c1=O,-3,0,-9,3,-4,69*
COc1ccc(Nc2nc(C)cc(C)c2C#N)cc1OC,-1,0,-11,0,-2,12*
CCC(=O)c1ccc(OCC(O)CN(CCc2ccccc2)Cc2ccccc2)cc1 (stereo not drawn),-4,0,18,18,9.3*,104
COc1ccc(C2(SCC(N)C(=O)O)c3ccccc3-c3ccccc32)cc1 (stereo not drawn),22,-1,-16,-3,0,72*
CCOC(=O)N1CCC2(O)CCCCC2C1c1ccc(F)cc1 (stereo not drawn),-8,-1,-2,-6,-2,86*
O=C(O)c1cc(S(=O)(=O)N2CCN(S(=O)(=O)c3ccccc3)CC2)ccc1Cl,0,0,0,1,-1,95
CSc1ccccc1OCc1cc(C(=O)NCCC2=CCCCC2)no1,3,1,3,1,-3,25*
O=C(/C=C/c1ccc([N+](=O)[O-])cc1)OCC(=O)N1CCCC1,2,0,-8,0,1,77*
CCOc1ccc(/C=N/n2c(C)nc3ccccc3c2=O)cc1,.,.,.,1,.,68*
Cc1nc(Nc2ccccc2)sc1C(=O)c1ccccc1,8,0,6,4,1,80*
COC(=O)c1sccc1NC(=O)Nc1cccc([N+](=O)[O-])c1,2,1,-8,24,-5,103
CCOC(=O)c1sc(NS(=O)(=O)c2ccccc2)nc1C,10,0,8,0,0,95
O=C(O)c1ccc(NC(=O)c2cn(-c3ccccc3)nc2-c2ccc(F)cc2)cc1,30,0,1,2,1,95
O=C(Nc1ccc2c(c1)OCO2)Nc1ccc2c(c1)OCO2,0,0,-14,2,-2,97
COc1cc(C(=O)N2CCN(S(=O)(=O)c3cccc(F)c3)CC2)ccc1OCC(=O)N1CCOCC1,-2,0,-7,-1,-2,87*
O=C(Nc1ccccc1C(F)(F)F)OC1CCC12CCC(c1ccccc1)CC2 (stereo not drawn),4,0,i,.,0,.
NS(=O)(=O)c1ccc(NC(=S)N2CCN(c3ccc(Cl)c(Cl)c3)CC2)cc1,13,0,6,7,4,53*
Cc1nn(-c2ccccc2)c(Cl)c1/C=N/NC(=O)c1ccccc1F,-5,0,-2,2,-2,109
CCOC(=O)CN1CCCc2nc(C)c(C)cc21,3,29*,i,.,-189,.

# High-throughput results from PubChem.
